Measured values published in PubChem BioAssay (NCI).
This is part of a sample that, as a whole, favours compounds with a hit. Of some 83,000 tested, about 20% had one in any assay.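 Negative percent growth values reflect cell death: -40 means 40% of the cells present at the start died, and -100 means all died.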 A number with no mark means an inactive call. Activity calls are given as the source filed them. How the source made its calls: active means growth percent below 10; inactive means the rest.

What was measured:
Assay in all cases: NCI-60 one-dose screen, 48 h (100 = growth as untreated, 0 = no growth, -100 = all killed)
Settings in all cases: 10 µM unless noted
[1] = test system: NCI-H23 lung
[2] = test system: NCI-H226 lung
[3] = test system: NCI-H322M lung
[4] = test system: HOP-62 NSCLC
[5] = test system: NCI-H460 lung
[6] = test system: HOP-92 NSCLC
[7] = test system: NCI-H522 lung
[8] = test system: A549/ATCC NSCLC
[9] = test system: 786-0 renal
[10] = test system: COLO 205 colon
[11] = test system: DU-145 prostate
[12] = test system: K-562 leukemia
[13] = test system: MALME-3M melanoma
[14] = test system: MDA-MB-231 breast
[15] = test system: RXF 393 renal
[16] = test system: SF-268 CNS
[17] = test system: SF-295 CNS
[18] = test system: SF-539 CNS
[19] = test system: UACC-257 melanoma
[20] = test system: M14 melanoma

SMILES | growth [1] | growth [2] | growth [3] | growth [4] | growth [5] | growth [6] | growth [7] | growth [8] | growth [9] | growth [10] | growth [11] | growth [12] | growth [13] | growth [14] | growth [15] | growth [16] | growth [17] | growth [18] | growth [19] | growth [20]
CN([O-])c1nc(N(C)[O-])nc(N2CCOCC2)n1.CN([O-])c1nc(N(C)[OH2+])nc(N2CCOCC2)n1.[Fe+3] | 100% [100 µM] | 101% [100 µM] | 104% [100 µM] | 165% [100 µM] | 36.1% [100 µM] | 61.7% [100 µM] | 52.9% [100 µM] | 72.7% [100 µM] | 114% [100 µM] | 144% [100 µM] | 63.1% [100 µM] | 16.7% [100 µM] | 118% [100 µM] | 110% [100 µM] | 75.5% [100 µM] | -14.2% [100 µM] (active) | 10.3% [100 µM] | 108% [100 µM] | 96.2% [100 µM] | 91.7% [100 µM]
Cc1ccc(Sc2oc(-c3ccc(C)cc3)nc2[P+](c2ccccc2)(c2ccccc2)c2ccccc2)cc1 | -17.2% (active) | 15.7% | 10.3% | 9.94% (active) | -39.6% (active) | -9.3% (active) | -38.5% (active) | 7.74% (active) | 3.99% (active) | -41.5% (active) | 11.6% | 4.98% (active) | -41.1% (active) | -12.5% (active) | -18.8% (active) | 10.9% | 9.9% (active) | -5.1% (active) | 0.818% (active) | 7.37% (active)
N#Cc1nn(-c2cc(=O)[nH]c3ccc(Cl)cc23)c(N)c1C#N | 104% | 99.4% | 91.9% | 87.2% | 114% | -79.6% (active) | 87.1% | 98.3% | 93.4% | 100% | 118% | -43.9% (active) | 91.9% | 108% | 107% | 113% | 97.6% | 96% | 87% | 93.7%
CN1C(=O)N(C)C2Nn3c(s/c(=C\c4ccc(C(F)(F)F)cc4)c3=O)=NC21 (stereo not given) | 99.4% | 96.3% | 101% | 115% | 107% | 110% | 93.4% | 104% | 105% | 118% | 109% | 93.3% | 107% | 91.7% | 95.7% | 96.9% | 101% | 97.3% | 111% | 110%
Cc1nn(-c2ccccc2)c(Oc2ccccn2)c1-c1nc2ccccc2s1 | 87.7% | 93.8% | 93.3% | 112% | 106% | 80.9% | 82.2% | 92.9% | 104% | 110% | 98.6% | 90.7% | 103% | 124% | 86.1% | 92.9% | 115% | 108% | 98% | 108%
O=c1c2cc(-c3ccccc3)sc2nc2sc(-c3ccccc3)nn12 | 98.9% | 104% | 104% | 102% | 100% | 84.3% | 95.7% | 91.6% | 93% | 109% | 103% | 93.8% | 94.1% | 110% | 93.2% | 100% | 98.8% | 107% | 90.9% | 97.9%
COC(=O)c1cc(-c2ccc(S(C)(=O)=O)cc2)[nH]c1N/N=C/c1c(Cl)cccc1Cl | 29.6% | 47.5% | 15.4% | 3.22% (active) | 3.65% (active) | 18.9% | -15.1% (active) | 25.2% | 5.08% (active) | -19.3% (active) | 4.36% (active) | -1.67% (active) | 4.13% (active) | 50.9% | -2.32% (active) | 37.1% | -28.2% (active) | -19.8% (active) | 60.3% | -8.67% (active)
